# Source: PubChem
# NRP1-CendR mod: alters CendR peptide binding to human NRP-1; O14786; FAM-RPARPAR peptide binding to NRP-1, fluorescence polarization; inhibition, % at 25 µM; hit rate 0.85% among 360,000; AID 602438;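 active means inhibition or corrected inhibition above about 18%, plus a signal ratio from 0.5 to 1.5, limit read from the data, passing the limit was not always enough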
# RAD52 anneal inh: RAD52 (human) annealing inhibition | P43351 | recombinant RAD52 DNA annealing, FRET fluorescence | inhibition, % at 18.7 µM | hit rate 0.46% among 360,000 | AID 651710;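 active means every replicate showing at least 50% inhibition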
# Target sequence (P43351 whole entry, looked up): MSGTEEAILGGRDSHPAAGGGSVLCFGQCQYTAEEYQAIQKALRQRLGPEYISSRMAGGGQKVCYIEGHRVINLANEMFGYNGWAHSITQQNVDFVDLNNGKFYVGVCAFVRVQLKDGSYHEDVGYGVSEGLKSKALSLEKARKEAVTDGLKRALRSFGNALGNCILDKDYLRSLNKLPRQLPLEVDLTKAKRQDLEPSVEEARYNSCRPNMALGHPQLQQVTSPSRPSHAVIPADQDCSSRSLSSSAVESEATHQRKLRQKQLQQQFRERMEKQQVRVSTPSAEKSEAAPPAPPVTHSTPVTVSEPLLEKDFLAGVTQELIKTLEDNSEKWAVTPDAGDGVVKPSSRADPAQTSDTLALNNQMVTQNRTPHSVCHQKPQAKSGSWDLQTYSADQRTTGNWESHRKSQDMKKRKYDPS
# N-glyco inh: blocks N-linked glycosylation in D54 reporter cells; D54 ERlucT glycosylation luciferase reporter, 24 h; percent of 100 nM tunicamycin response; reporter increase, % at 12.5 µM; hit rate 0.23% among 360,000;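 active means mean luciferase reporter signal, scaled so untreated is 0 and the glycosylation-blocking control 100, at or above a set limit in every replicate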;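 further: luciferase carries N-glycosylation sites so blocking glycosylation raises the light; 0% = median of neutral control wells and 100% = median of 100 nM tunicamycin wells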
# miR122 inh: blocks miR-122 activity in Huh7 sensor cells | activation (reporter increase), % at 12.5 µM | hit rate 0.3% among 340,000 | Huh7 miR-122 Renilla luciferase sensor, 48 h; neutral wells = 0, positive control = 100;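 active means mean replicate activation score at least 90 and every replicate individually at or above 90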;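 further: higher luciferase means less miR-122 activity so hits act as miR-122 inhibitors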
# FID counter: counter-screen for HCV NS3 helicase inhibitors: DNA intercalator displacement; inhibition, % at 7.9 µM; hit rate 0.17% among 290,000; DNA fluorescent intercalator displacement, fluorescence; in the data active means inhibition above about 37%;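 further: 0% = vehicle and 100% = reference compound; higher means more ethidium bromide displaced from hairpin DNA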
# RAD54 branch: RAD54 (human) branch migration inhibition. inhibition, % at 10.4 µM. hit rate 0.14% among 360,000. RAD54 Holliday junction branch migration, FAM/BHQ fluorescence. Q92698;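 active means mean normalized replicate activity at least 40 and at least half of replicates scoring 40 or more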;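 further: 0% = median of neutral control wells and 100% = median of positive control wells; inhibitors cause a drop in the FAM fluorescence signal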
# Starred values were filed as active, the others as inactive; ? = inconclusive; · = no result shown; + = active, no number; [ ] = another dose, or the depositor's remark. A selection: hits, their analogues and other compounds. The true share with any hit is near 1.5%.
SMILES,NRP1-CendR mod,RAD52 anneal inh,N-glyco inh,miR122 inh,FID counter,RAD54 branch
CN1CCCC1CCNc1ccc2oc3ccccc3c(=O)c2c1 (configuration not stated),·,28,·,·,23,·
C[C@@H]1CN([C@@H](C)CO)C(=O)CCCn2cc(nn2)CO[C@H]1CN(C)Cc1ccc(O)cc1,·,1,·,3[16.7 µM],·,7
CC(=O)OC[C@@H]1CN(Cc2cccc(C(F)(F)F)c2)C[C@H](n2cnc3c(N4CCOCC4)ncnc32)O1,-25,-15,2,-4,·,-2
COCC(C)n1c(SCC(=O)Nc2ccc3c(c2)OCCO3)nc2ccccc2c1=O (configuration not stated),22*,-19,1,0,·,1
C[C@H]1CN([C@@H](C)CO)C(=O)c2cc(C3=CCCC3)cnc2O[C@@H]1CN(C)Cc1ccc(F)cc1,·,11,·,1[16.7 µM],·,-21
Cc1ccc(-n2c(SCC(=O)N3CCOCC3)nc(O)c(Cc3ccccc3)c2=O)cc1,3,-9,3,0,-34,7
Cc1[nH]n(-c2ccccc2)c(=O)c1C(C[N+](=O)[O-])c1ccccc1Cl (configuration not stated),31*,·,-3,0,-5,5
CCOC(=O)c1c(C)oc2cc(Br)c(OC(=O)N3CCOCC3)cc12,26*,·,1,3,-8,-4
O=S(=O)(NCc1ccccc1)c1ccc(-n2cccn2)cc1,10,2,2,18,-21,7
Cc1ccc(S(=O)(=O)N(C)C[C@H]2Oc3ccc(NC(=O)Nc4cccc5ccccc45)cc3C(=O)N([C@H](C)CO)C[C@@H]2C)cc1,·,·,·,-8[16.7 µM],·,·
Oc1ccc(Nc2nc(-c3ccccc3)nc3ccccc23)cc1,-6,3,1,·,13,23
CC1CCN(C(=O)COC(=O)COc2ccccc2C#N)CC1,1,-16,0,·,·,-13
Cc1ccc(OCC(=O)N/N=C/c2cccn2C)cc1,-10,·,1,3,-4,1
C[C@@H]1CN([C@H](C)CO)C(=O)c2cc(NC(=O)CCCN(C)C)ccc2O[C@@H](C)CCCCO[C@@H]1CN(C)Cc1ccccc1,·,·,·,7[16.7 µM],·,·
C[C@H](CO)N1C[C@H](C)[C@@H](CN(C)C(=O)C2CCCCC2)OCCCC[C@H](C)Oc2ccc(NC(=O)CCCN(C)C)cc2C1=O,·,·,·,-5[16.7 µM],·,1
CCc1cccc2c(C(=O)CN3C(=O)NC4(CCCCC4)C3=O)c[nH]c12,13,-8,19,115*,·,4
CCC1=NN(C(=O)c2ccccc2O)C(O)(c2ccccc2)C1 (configuration not stated),-12,-5,-4,+,-8,-11
O=C(NNC(=O)C1CCN(Cc2ccccc2)CC1)c1cccc(Cl)c1,23*,·,0,1,-2,·
CCCn1c(=O)c(C(=O)OCC)c(O)c2cc(Br)ccc21,-17,·,2,·,-7,·
CCCCCCCCCCOC(=O)Cn1c(COc2ccccc2C)[n+](C)c2ccccc21,11,83*,8,·,27,?
CCc1nnc(SCc2ccc(C(=O)OC)o2)n1N,38*,·,1,2,2,-5
Cc1ccc(C(C)C)c(OCc2nn(CC(=O)c3ccc(OC(F)F)cc3)c3[n+]2CCCCC3)c1,1,·,12,2,37*,38
O=C(O)c1cc2ncc(CCO)cn2n1,24*,4,3,5,3,·
O=C(Nc1ccccc1)[C@@H]1CC=C[C@@H]2CCN(Cc3ccccc3)C(=O)[C@@H]21,18,-9,1,-6,·,-3
CS(=O)(=O)Nc1ccc(C(=O)NCCSC2CCCCC2)cc1,-22,-22,2,-3,-7,·
SMILES,NRP1-CendR mod,RAD52 anneal inh,N-glyco inh,miR122 inh,FID counter,RAD54 branch
COc1ccccc1NC(=O)N[C@@H]1CC[C@H](CCn2cc(-c3ccccc3OC)nn2)O[C@H]1CO,·,13,·,·,·,-7
Cc1ccc(C)c(S(=O)(=O)NCC(c2ccc3c(c2)OCO3)N2CCOCC2)c1 (configuration not stated),3,-4,-1,101*,·,-2
O=C(N[C@@H]1CC[C@@H](CC(=O)N2CCCCC2)O[C@H]1CO)c1cccc(F)c1,·,8,·,·,·,-4
C#CCOCCOCCOCCNc1nc(N2CCN(C(=O)[C@H]([C@@H](C)CC)n3cc([C@@H](N)Cc4ccc(O)cc4)nn3)CC2)nc(N2CCN(C(=O)[C@H](Cc3ccc(O)cc3)n3cc([C@@H](N)C(C)CC)nn3)CC2)n1 (some centres not stated),5,-7,-1,-13,45*,1
O=C(NC1CCCC1)[C@@H]1[C@@H](CO)[C@@H]2Cn3c(ccc(-c4ccncc4)c3=O)[C@@H]2N1CC1CC1,·,-12,·,·,·,8
Brc1ccc(Sc2cnc3ccccc3n2)cc1,23*,·,-1,1,-2,1
CN(C)CC#Cc1ccc([C@H]2[C@H]3CN(C(=O)CN(C)C)CCCCN3[C@H]2CO)cc1,·,57*,·,23[16.7 µM],·,-18
CCn1c(=O)c(C(=O)NCCNCCO)c(O)c2ccccc21,37*,·,1,1,12,18
C[C@@H]1CCCCO[C@@H](CN(C)C(=O)C2CCCCC2)[C@H](C)CN([C@H](C)CO)C(=O)c2cc(NC(=O)Nc3ccc4c(c3)OCO4)ccc2O1,·,9,·,-7[16.7 µM],·,1
CCC(=O)Nc1ccc2c(c1)OC[C@H](C)N(CC1CC1)C[C@@H](C)[C@H](OC)CN(C)C2=O,·,-2,·,·,·,·
NC(=O)C1CCN(C2=C(Cl)C(=O)c3ccccc3C2=O)CC1,22,·,78*,-70,8,2
CCCN(C)C[C@H]1Oc2cc(C3=CCCCC3)ccc2S(=O)(=O)N([C@@H](C)CO)C[C@H]1C,·,·,·,15[16.7 µM],·,·
Cn1c(N)c(C(=O)COC(=O)/C=C/c2ccc(Cl)c(Cl)c2)c(=O)n(C)c1=O,25*,-18,1,·,·,1
CCn1ncc(Br)c1C(=O)N(C)C12CC3CC(CC(C3)C1)C2,27*,·,1,-1,-25,·
Cc1noc(C)c1NC(=O)Nc1ccc2c(c1)C(=O)N([C@H](C)CO)C[C@@H](C)[C@H](CN(C)Cc1ccc(Cl)c(Cl)c1)OCCCC[C@H](C)O2,·,18,·,-10[16.7 µM],·,2
C[C@@H]1CN([C@H](C)CO)C(=O)c2cccc(NS(=O)(=O)c3ccccc3)c2O[C@@H]1CN(C)C(=O)Nc1ccc(F)cc1,·,3,·,-4[16.7 µM],·,-5
CCc1cccc(NC(=O)c2cc(S(=O)(=O)N(C)C)ccc2N2CCCC2)c1,-9,-9,39*,-1,-28,-5
C[C@H]1CCCCO[C@@H](CN(C)CC2CCCCC2)[C@@H](C)CN([C@@H](C)CO)C(=O)c2cc(NC(=O)CCCN(C)C)ccc2O1,·,·,·,6[16.7 µM],·,·
